# Bioassay records from PubChem BioAssay.
# Only some compounds are listed: those with a hit (about 12% of all), similar ones and a draw of the others.
# G9a block – blocks human histone lysine methyltransferase G9a; Potency, µM (top dose mostly 102 µM), most hits filed as inhibitors; hit rate 8.8% among 350,000; G9a H3K9 monomethylation, AlphaScreen, 2 h; Q96KQ7; AID 504332; further: nearly all actives have a fitted effect of over 75% in size
# Target sequence (Q96KQ7 913-1193 limits assumed): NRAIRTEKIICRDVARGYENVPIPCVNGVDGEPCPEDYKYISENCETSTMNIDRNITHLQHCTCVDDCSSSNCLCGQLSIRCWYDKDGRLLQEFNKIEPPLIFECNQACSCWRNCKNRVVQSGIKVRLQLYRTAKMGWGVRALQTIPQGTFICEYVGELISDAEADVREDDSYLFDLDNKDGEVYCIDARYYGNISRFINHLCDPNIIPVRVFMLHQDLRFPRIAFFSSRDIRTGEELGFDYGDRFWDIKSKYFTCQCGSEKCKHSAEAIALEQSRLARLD
#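 AlphaScreen read-out: biotin-H3K9 peptide (500 nM) methylation by 20 nM enzyme with 20 uM SAM, 2 h at room temperature after 15 min compound preincubation; anti-monomethyl H3K9 antibody plus donor/acceptor beads, 10 min dark.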
# JMJD2A Tudor inh – blocks the human JMJD2A Tudor domain. O75164. AlphaScreen JMJD2A-Tudor / H3K4me3 peptide binding. Potency, µM (doses to about 114 µM), most hits filed as inhibitors. hit rate 4.4% among 390,000. AID 504339; further: nearly all actives have a fitted effect of over 50% in size
# L3MBTL1 inh – L3MBTL1 (human) inhibition | Q9Y468 | AlphaScreen L3MBTL1–H3K9me1 peptide binding | Potency, µM (doses to about 57.1 µM), usual class: inhibitors | hit rate 0.66% among 230,000 | AID 485360; further: nearly all actives have a fitted effect of over 60% in size
#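 First, the protein-peptide complex forms for 30 min at room temperature (L3MBTL1 50 nM, biotinylated H3K9me1 peptide 75 nM). Next, compounds are pin-transferred and incubated 30 min. Finally, AlphaScreen beads are added and read after 30 min.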
# BAZ2B block – inhibitors of human BAZ2B bromodomain. AlphaScreen BAZ2B-H3K14Ac peptide displacement. hit rate 4.4% among 360,000. Potency, µM (highest dose often 114 µM), actives largely listed as inhibitors. AID 504333; further: nearly all actives have a fitted effect of over 60% in size
#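 AlphaScreen luminescence quantifies BAZ2B engagement of H3K14Ac peptide; the protein and biotinylated peptide are both at 50 nM final, buffer PBS pH 7.4 with 0.01% Tween-20, all steps at room temperature.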
# Sfp PPTase inh – Sfp phosphopantetheinyl transferase inhibition; Q9F4F7; Biochemical Sfp PPTase activity, qHTS; Potency, µM, most hits filed as inhibitors; hit rate 3.5% among 310,000; AID 1490;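 further: the enzyme is Sfp with the accession as filed and its product quenches rhodamine fluorescence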
#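 Step 1, compound plus 15 nM Sfp-PPTase, 15 min, room temperature. Step 2, add rhodamine-CoA (5 uM) and BHQ-2-YbbR (12.5 uM). Step 3, read 525/598 nm fluorescence at 0 and 30 min.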
# HP1b chromo inh – HP1-beta chromodomain-methylated histone interaction inhibition; P83916; AlphaScreen HP1-beta / biotin-H3K9me3 peptide binding; Potency, µM (doses to about 114 µM), actives largely listed as inhibitors; hit rate 0.56% among 390,000; AID 540317; further: nearly all actives have a fitted effect of over 70% in size
# Target sequence (P83916 whole entry, looked up): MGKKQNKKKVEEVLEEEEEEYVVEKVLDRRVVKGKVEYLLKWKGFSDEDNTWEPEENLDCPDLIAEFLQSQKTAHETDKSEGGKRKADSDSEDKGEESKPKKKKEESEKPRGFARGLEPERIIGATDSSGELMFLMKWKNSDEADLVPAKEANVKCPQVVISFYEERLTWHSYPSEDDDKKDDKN
#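 AlphaScreen: HP1-beta (50 nM) preformed 30 min with biotin-H3(1-18)K9me3 peptide (50 nM) in PBS pH 7.4, 0.01% Tween-20. Compound added for 30 min at RT, then streptavidin donor/nickel chelate acceptor beads (10 ug/mL) for 30 min.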
# A number is an active result; - = inactive; ? = inconclusive; . = no result given; [ ] = remark or other dose. The call rests on the fitted dose curve; in most records, active means well fitted curve in the direction sought with a large enough effect; inconclusive means small, poorly fitted or top-dose-only effect, or another doubt; inactive means no such curve, though single readings can be large; an effect the other way counts as inactive or inconclusive.
SMILES,G9a block,JMJD2A Tudor inh,L3MBTL1 inh,BAZ2B block,Sfp PPTase inh,HP1b chromo inh
O=C(NCCO)c1cc2cc(Cl)cc(Cl)c2oc1=O,3.2µM,-,.,-,35µM,?
O=C(CCN1C(=O)S/C(=C/c2ccccc2)C1=O)Nc1ccc(O)c(C(=O)O)c1,-[0.0925 µM],-,.,-,-,-
COc1ccc2[nH]c3c(c2c1)CCNC3c1ccc([N+](=O)[O-])o1 (stereo unspecified),32µM,50µM,.,?,50µM,-
CCOc1ccc(Nc2nc(N)c([N+](=O)[O-])c(N3CCN(CC)CC3)n2)cc1,-[2.33 µM],?,.,50µM,-,?
C/C(=N/Nc1ccccc1[N+](=O)[O-])c1ccc([N+](=O)[O-])cc1,-[2.33 µM],-,.,?,-,-
C=CCN1C(=O)/C(=c2\sc3nc(=O)c(Cc4ccccc4Cl)nn3c2=O)c2ccccc21,11µM,71µM,-,?,11µM,?
COc1ccc(N2C(S)=C(C#N)C(=O)NC2c2ccco2)cc1 (stereo unspecified),35µM,-,-,-,28µM,-
O=C(Cc1csc(N2CCOCC2)n1)N/N=C/c1ccc(O)c(O)c1O,3.5µM,10µM,-,.,10µM,16µM
COc1ccc(-c2nc(CSCC(=O)N3CCC(C(N)=O)CC3)c(C)o2)cc1OC,45µM,-,-,-,-,-
CC(NC(=O)COC(=O)c1cc([N+](=O)[O-])ccc1N1CCOCC1)c1ccccc1 (stereo unspecified),?,-,.,-,-,-
CN(C)CCC(=O)c1ccc2c(c1)OCO2,1.8µM,?,-,-,-,-
Clc1nssc1=Nc1nncs1,-[0.501 µM],22µM,-,50µM,.,?
Cc1cc2oc(C(=O)Nc3ccc(S(=O)(=O)Nc4onc(C)c4C)cc3)cc(=O)c2cc1C,-,-,.,-,.,-
O=C(CNC(=O)c1ccc([N+](=O)[O-])cc1)c1ccccc1,-,-,-,-,-,-
CC[C@H](C)NC(=O)CCCCCn1c(=S)[nH]c2c([nH]c3ccc(OC)cc32)c1=O,-,-,-,-,-,-
CCOn1c(=O)c(-c2cccs2)[n+]([O-])c2ccccc21,-,-,.,-,-,-
COc1ccc(Cn2ccc3nc(C)c(C(=O)NCc4cccc(OC)c4)cc3c2=O)cc1,-,-,.,-,.,-
C(=N\n1cnnc1)/c1ccc(OCc2ccccc2)cc1,-,-,-,.,-,-
CCOc1ccc(NC(=O)c2sc3ccccc3c2Cl)cc1,-,-,.,-,.,-
CCn1cc(CNC(=O)CC2C(=O)NCCN2CC(c2ccccc2)c2ccccc2)cn1 (stereo unspecified),.,-,-,-,-,-
O=C(Cn1ncc2c1-c1ccccc1OC2)N1CCN(c2ccccc2F)CC1,-,-,.,-,.,-
O=C(NC1CCCCC1)c1cc(-c2ccco2)on1,-,-,-,-,-,-
Cc1csc(Nc2ccccc2)n1,?,-,-[11.4 µM],?,-,-
O=C(Nc1ccc(Cl)c([N+](=O)[O-])c1)c1cnccn1,-,?,-,50µM,-,-
O=C(/C=C/c1cccc([N+](=O)[O-])c1)N1CCN(Cc2ccc3c(c2)OCO3)CC1,?,-,-,-,-,-
SMILES,G9a block,JMJD2A Tudor inh,L3MBTL1 inh,BAZ2B block,Sfp PPTase inh,HP1b chromo inh
COc1ccc(NC(=O)CC(=O)Nc2ccc(OC)cc2OC)c(OC)c1,-[12.7 µM],-,-[11.4 µM],-,-,-
Cc1ccc(NS(=O)(=O)c2ccc(C(=O)NCCCN3CCCC3=O)cc2)cc1,-[0.501 µM],-,-,-,.,-
c1ccc2c(c1)OC(CCCN1CCCCC1)c1ccccc1S2 (stereo unspecified),-,-,?,-,-,-
CNC1=CN(O)C(c2ccccc2)=c2cc(Cl)ccc2=N1,-[2.33 µM],.,.,.,-,.
CCc1nnc(NS(=O)(=O)c2ccc(NC(=S)NC(=O)/C=C/c3ccc(OC)cc3)cc2)s1,50µM,32µM,-,?,79µM,?
COc1ccc(C2=CC(c3sccc3C)n3nnnc3N2)cc1 (stereo unspecified),.,-,-,-,50µM,-
COc1cc(C2C3=C(CCCC3=O)Nc3[nH]n(-c4ccccc4)c(=O)c32)ccc1OC(C)=O (stereo unspecified),45µM,-,.,?,-,-
CCCCCCCC1=Cc2ccccc2C(C(C(C)=O)C(=O)OC)N1C(=O)OC (stereo unspecified),.,.,.,.,-,.
CCN(CC(=O)Nc1ccc(OC)cc1)CC(=O)Nc1ccc2c(c1)OCO2,?,-,-,-,.,-
CCCCC(=O)NC1=C(C(=O)OC)SCC1,4.5µM,?,-,?,-,-
CSc1ccccc1NC(=O)CN(C)CC(=O)NCC(=O)Nc1ccc(F)cc1,-[0.501 µM],-,-,-,.,-
O=S(=O)(CCc1ccncc1)c1ccc(Cl)cc1,35µM,-,.,?,-,-
CC1(C)C(/C=C/C=C/C=C/C=C2\N(CCCCS(=O)(=O)O)c3ccc4ccccc4c3C2(C)C)=[N+](CCCCS(=O)(=O)[O-])c2ccc3ccccc3c21,?,6.3µM,.,.,50µM,?
O=C(CSc1n[nH]c(=O)n1Cc1ccccc1)Nc1ccc(N2CCOCC2)cc1,56µM,-,-,-,.,-
Oc1cc(O)c2c(c1)O[C@H](c1ccc(O)c(O)c1)[C@H](O)C2,10µM,-,-,?,-,-
COc1ccc(Cl)cc1-c1nc(-c2ccc(NC(=O)c3ccncc3)cc2)no1,.,-,.,.,.,-
CN(CCCN(Cc1ccc(Cl)cc1)c1ccc(Br)cn1)C(=S)NCCCc1cnc[nH]1,.,56µM,.,.,.,?
COc1nccnc1NS(=O)(=O)c1ccc(N=Cc2c(C)[nH]n(-c3ccc(C)c(C)c3)c2=O)cc1,44.7µM,?,-,?,-,-
Cc1c(NC(=O)C(C)Oc2ccc(Br)cc2)c(=O)n(-c2ccccc2)n1C (stereo unspecified),.,-,-,.,.,-
Cc1cccc(N2C(=O)CC(Cn3nc(C)cc3C)C2=O)c1 (stereo unspecified),-,-,.,-,-,-
Cc1cc(Br)c2nc3c(c(C(=O)O)c2c1)CCCCC3,?,-,-,-,-,-
COc1cccc(C(=O)NCCS(=O)(=O)N2CCc3ccccc3C2)c1,-,-,-,-,.,-
C=C(C(C)=O)C(O)c1ccc(C(F)(F)F)cc1 (stereo unspecified),.,.,.,.,-,.
COc1ccc(-n2c(=O)c(-c3ccccc3)nc3cncnc32)cc1,-[0.501 µM],.,.,.,-,.
CCOc1ccc(NC(=O)CC2C(=O)N(CC)C(=S)N2CCN2CCOCC2)cc1 (stereo unspecified),-,50µM,-,-,-,-
SMILES,G9a block,JMJD2A Tudor inh,L3MBTL1 inh,BAZ2B block,Sfp PPTase inh,HP1b chromo inh
CCc1ccc2[nH]c(=O)c(CN(CCCN3CCOCC3)C(=O)Nc3cccc(Cl)c3)cc2c1,50µM,?,-,?,-,-
COCc1nnc(NC(=O)c2ccc(S(=O)(=O)N3CCCC3)cc2)o1,-,12.6µM,.,20µM,-,-
N#Cc1ccc(N[C@@H]2CCN3C(=O)c4ccccc4[C@@H]3C[C@H]2O)cc1,.,-,-,.,.,-
CCOC(=O)Cc1csc(SCn2nnc3ccccc3c2=O)n1,45µM,-,-,-,-,-
O=C(NC(C(=O)N/N=C/c1cc([N+](=O)[O-])ccc1O)c1n[nH]c(=O)c2ccccc12)c1ccccc1 (stereo unspecified),?,44.7µM,.,31.6µM,-,-
NC(=O)C1CCN(c2oc(-c3ccccc3)nc2S(=O)(=O)c2ccc(Br)cc2)CC1,.,31.6µM,.,?,-,-
CC(C)Cn1c(SCC(=O)N(C)c2c(N)n(Cc3ccccc3)c(=O)[nH]c2=O)nc2ccccc21,16µM,-,-,-,.,?
CCn1c(N)c(C(=O)NCC2CCCO2)sc1=S (stereo unspecified),-[12.7 µM],?,-,79.4µM,17.8µM,11.2µM
